Assay results: the supplement of paper PMC7695840
Structures can show the parent of a compound that is named as a salt.

These compounds were tested on Staphylococcus aureus MW2 (mecA+) (assay: normalized DsRed fluorescence (growth of mecA+ strain) (fraction of control range); higher = more growth of mecA+ strain). Conditions: compound concentration: 150 uM; cefoxitin: subinhibitory; fluorescent label: DsRed.
Summary of the method: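 A 1:1 mix of pre-induced S. aureus MW2 cells, DsRed-labeled with the gene and GFP-labeled without it, was grown in LB with a daily-set subinhibitory antibiotic dose on 150 μM compound (1.5% DMSO) in 1536-well plates, single replicate. Growth lasted 20 h at 37 °C, 90% humidity, without shaking, and DsRed (540/590) and GFP (485/520) were then read. Channels were scaled per plate to single-strain control medians, and plates with high untreated ratios and rows with DsRed/GFP >10 were removed.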

Structure (SMILES)	normalized DsRed fluorescence
CCN(CC)CCCC(C)Nc1ccnc2cc(Cl)ccc12 (stereo unspecified)	0.443
CNCC[C@@H](Oc1ccccc1C)c1ccccc1	0.638
NC(=O)c1cc[n+](CC2=C(C(=O)O)N3C(=O)[C@@H](NC(=O)[C@@H](c4ccccc4)S(=O)(=O)[O-])[C@H]3SC2)cc1	1.03
CC1=C(CC(=O)O)c2cc(F)ccc2/C1=C\c1ccc([S+](C)[O-])cc1 (stereo unspecified)	0.476
CC1=C(C(=O)O)N2C(=O)[C@@H](NC(=O)[C@H](N)c3ccc(O)cc3)[C@H]2SC1	1.2
CC(C)(C)NC[C@H](O)COc1cccc2c1CCCC2=O	0.5
CC1(C)[C@@H](OC(=O)CCC(=O)O)CC[C@]2(C)[C@H]3C(=O)C=C4[C@@H]5C[C@@](C)(C(=O)O)CC[C@]5(C)CC[C@@]4(C)[C@]3(C)CC[C@@H]12	0.249
CC(=O)OCC(=O)[C@@]1(O)CC[C@H]2[C@@H]3CCC4=CC(=O)CC[C@]4(C)[C@H]3C(=O)C[C@@]21C	0.634
C[C@@H]1O[C@@H](OC[C@H]2O[C@@H](Oc3c(-c4ccc(O)c(O)c4)oc4cc(O)cc(O)c4c3=O)[C@H](O)[C@@H](O)[C@@H]2O)[C@H](O)[C@H](O)[C@H]1O [Rutin (Rutoside)]	0.725
COc1ccc2cc([C@H](C)C(=O)O)ccc2c1 [Naproxen (Aleve)]	0.825
CCCCNC(=O)NS(=O)(=O)c1ccc(C)cc1	0.588
Oc1ccc(OCc2ccccc2)cc1	0.522
OCCN1C[C@H](O)[C@@H](O)[C@H](O)[C@H]1CO	0.724
c1ccc(CC2=NCCN2)cc1	0.835
CN1CCN(c2c(F)cc3c(=O)c(C(=O)O)cn(CCF)c3c2F)CC1 [Fleroxacin (Quinodis)]	0.075
CCOC(=O)[C@H](CCc1ccccc1)N[C@@H](C)C(=O)N1Cc2cc(OC)c(OC)cc2C[C@H]1C(=O)O [Moexipril HCl]	0.48
